Screening data (PubChem)
cardiac RTF act: cardiac RTF calcium sensitivity activators, primary screen, biochemical, IANBD-TnC fluorescence, EC20 calcium | IANBD-labeled TnC RTF fluorescence at EC20 calcium; 0% EC20 calcium, 100% full calcium | AID 493008, 2010 | activation, % at 7.2 µM | 340,000 compounds, 0.24% hits | Troponin I, cardiac muscle (Homo sapiens) + Troponin T, cardiac muscle (Homo sapiens) + …;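 active means activation above the mean over all tested compounds plus 3 SD, cut at about 30% in these data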;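 further: rise in fluorescence read as greater calcium sensitivity of cardiac thin filaments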
IDE inh: human IDE inhibitors in live cells, primary screen, fluorescence polarization, HEK cells, FAbetaB substrate. Insulin-degrading enzyme (Homo sapiens), P14735. FAbetaB cleavage. inhibition, % at 5.59 µM. 320,000 compounds, 0.41% hits;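 active means percent inhibition above the average of all tested compounds plus 3 SD, set per screening campaign, cut at about 16% in these data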;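 further: IDE supplied by intact live HEK cells; FP after avidin binding of uncleaved biotin substrate so inhibition keeps polarization high; 0% = DMSO wells and 100% = 60 µM reference IDE inhibitor Ii1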
Target sequence (P14735 whole entry, looked up): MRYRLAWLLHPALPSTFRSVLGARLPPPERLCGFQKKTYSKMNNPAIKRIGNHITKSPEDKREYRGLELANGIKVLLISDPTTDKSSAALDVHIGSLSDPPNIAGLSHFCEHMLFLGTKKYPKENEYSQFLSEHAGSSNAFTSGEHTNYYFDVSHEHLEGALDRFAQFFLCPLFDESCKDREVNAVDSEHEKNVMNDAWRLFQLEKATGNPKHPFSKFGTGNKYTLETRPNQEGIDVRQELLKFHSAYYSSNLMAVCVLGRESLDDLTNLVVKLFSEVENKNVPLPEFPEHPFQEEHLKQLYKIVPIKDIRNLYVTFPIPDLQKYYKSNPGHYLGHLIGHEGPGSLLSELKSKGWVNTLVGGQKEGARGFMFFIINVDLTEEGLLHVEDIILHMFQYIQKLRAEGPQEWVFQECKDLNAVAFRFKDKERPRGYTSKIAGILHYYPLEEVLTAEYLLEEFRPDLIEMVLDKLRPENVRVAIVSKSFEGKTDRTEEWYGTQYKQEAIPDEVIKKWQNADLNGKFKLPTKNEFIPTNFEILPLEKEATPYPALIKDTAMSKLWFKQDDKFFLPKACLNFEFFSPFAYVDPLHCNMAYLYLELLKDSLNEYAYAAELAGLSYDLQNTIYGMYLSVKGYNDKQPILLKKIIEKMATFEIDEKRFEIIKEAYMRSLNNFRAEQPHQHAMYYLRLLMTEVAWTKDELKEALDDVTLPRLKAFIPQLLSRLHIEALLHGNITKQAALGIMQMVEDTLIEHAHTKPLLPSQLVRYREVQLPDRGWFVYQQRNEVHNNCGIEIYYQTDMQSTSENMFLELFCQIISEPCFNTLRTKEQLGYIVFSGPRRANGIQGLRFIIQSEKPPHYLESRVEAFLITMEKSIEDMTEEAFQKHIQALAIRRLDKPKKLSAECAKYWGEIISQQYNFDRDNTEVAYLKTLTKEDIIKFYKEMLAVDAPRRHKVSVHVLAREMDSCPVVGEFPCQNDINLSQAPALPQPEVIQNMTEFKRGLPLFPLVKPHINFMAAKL
Cardiac RTF inh: cardiac RTF calcium sensitivity inhibitors, primary screen, biochemical, IANBD-TnC fluorescence, EC70 calcium. IANBD-labeled cardiac RTF, Ca2+ fluorescence. inhibition, % at 7.15 µM. 340,000 compounds, 0.12% hits;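 active means inhibition above the mean inhibition of all tested compounds plus 3 SD, cut at about 17% in these data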;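 further: assay run at fixed EC70 calcium of 1.6 mM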
IDE cell activ: human IDE activators in live cells, primary screen, fluorescence polarization, HEK cells, FAbeta-B substrate; AID 493087, 2011; FAbeta-B cleavage; 0% vehicle, 100% cell-free pure enzyme wells; activation, % at 5.96 µM; 340,000 compounds, 0.073% hits;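 active means activation above the mean of all tested compounds plus 3 SD, set per screening campaign, cut at about 17% in these data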
Starred values were filed as active, the others as inactive; i = inactive; . = no result given; + = active, no number. Most compounds without a hit are left out; they make up all but 0.71% or so of the library.

SMILES	cardiac RTF act	IDE inh	Cardiac RTF inh	IDE cell activ
C[C@@H]1CN([C@H](C)CO)C(=O)c2cccc(NC(=O)Nc3ccc(F)cc3)c2O[C@H]1CN(C)C(=O)Nc1ccc(C(F)(F)F)cc1	-10.4	2.2	0.1	1.7
COc1cc(/C=C2\COC/C(=C\c3ccc(O)c(OC)c3)C2=O)ccc1O	-1.4	-5.5	4.5	4.6
CC(C)(C)c1cc[n+](-c2[nH]c(=O)sc2/C=N/NC([S-])=Nc2ccccc2)cc1	80.8*	4.5	-127.2	-3.7
COc1ccc(CNc2nc3ccccc3n2CCN2CCOCC2)cc1	3.1	-2.4	-2.5	17.8*
COc1ccc(NC(=O)C2CCN(S(=O)(=O)c3ccc4c(c3)CC(C)N4C(C)=O)CC2)cc1OC (configuration not stated)	-6.1	-1.6	-5.9	77.2*
Cc1cc[n+](-c2[nH]c(=O)sc2/C=N/NC([S-])=Nc2ccccc2)cc1C	50.7*	-3.4	-66.1	1.3
Cn1c(SCc2nc(-c3ccc(Br)cc3)no2)nnc1-c1ccco1	2.4	9.0	9.1	-7.5
CCN(CC)c1ccc(S(=O)(=O)N2CCOCC2)cc1NC(=O)c1cc(=O)c2ccccc2o1	3.1	-1.7	-3.4	0.4
COc1cccc(N2CCN(c3ncnc4c3[nH]c3ccccc34)CC2C)c1 (configuration not stated)	.	25.3*	.	.
N#CC1=C(N)SC(N)=C(C#N)C1CCc1ccccc1	39.1*	1.9	-55.1	-1.9
Cc1ccnc(N/C=C(\C#N)c2nc(-c3cccc(Br)c3)cs2)c1	95.4*	7.8	-156.4	-34.0
COc1cccc(Cl)c1NC(=O)N1CCN(c2ccnc3cc(Cl)ccc23)CC1	2.5	26.5*	-20.6	-30.7
CCN(CCn1cccn1)C(=O)C1CCC(=O)N(CCc2cccc(F)c2)C1 (configuration not stated)	0.2	-2.0	-5.8	0.2
CCOC(=O)NN1C(=O)c2ccccc2NC12CCCC2	6.0	5.9	-6.1	-2.1
Cc1ccc(C(=O)OCC(=O)N(Cc2ccccc2)C(C)C)cc1C	-0.5	0.9	4.2	2.6
C#CCOCCOCCOCCNc1nc(N2CCN(C(=O)CCCCCCCCCCNC(=O)[C@@H](CCSC)n3cc(CCO)nn3)CC2)nc(N2CCN(C(=O)CCCCCCCCCCNC(=O)[C@H]([C@@H](C)CC)n3cc(CCCCN=C(N)N)nn3)CC2)n1	5.8	5.3	-1.6	45.6*
COc1ccccc1N1C(C)=CC(=C(C#N)c2nc3ccccc3s2)C=C1C	52.9*	-0.6	-44.2	4.3
CCCCNC(=S)N1CCN(c2nc3ccccc3s2)CC1	11.1	19.3*	1.5	-9.0
COc1ccc2[nH]c(C(=O)N3CCN(c4ccccc4F)CC3)c(C)c2c1	5.2	0.5	-2.3	-0.9
CCCCN(C(=O)c1cc(S(=O)(=O)N2CCCCCC2)ccc1OC)c1ccccc1	-10.6	0.2	-24.4	0.1
O=C(NC1CCCCC1)C1CCCN1S(=O)(=O)c1ccc(Cl)cc1 (configuration not stated)	1.6	-0.7	-0.3	2.9
Cc1ccc(CCC(=O)Nc2cc(Cl)ccc2Cl)o1	39.2*	-1.7	-7.2	-6.6
COC(=O)C1=C(C)N(Cc2ccccc2)C(=NCc2cccc(C(F)(F)F)c2)N[C@H]1c1cccc(F)c1	-6.2	-2.0	-4.2	24.1*
C#CCOCCOCCOCCNc1nc(N2CCN(C(=O)CCCCCCCCCCNC(=O)Cn3cc(C[C@@H](C)O)nn3)CC2)nc(N2CCN(C(=O)CCCCCCCCCCNC(=O)[C@H](CCCCN)n3cc(C[C@@H](C)CC)nn3)CC2)n1	7.1	-3.7	-1.2	30.3*
COCCCNc1c2c3c(cccc3[nH]c1=O)C(=O)c1ccccc1-2	+	-6.9	i	33.3*
SMILES	cardiac RTF act	IDE inh	Cardiac RTF inh	IDE cell activ
CC(=O)N1CC[n+]2c(-c3ccc(Cl)cc3Cl)csc21	-2.6	16.7*	3.0	-6.4
C#CCOCCOCCOCCNc1nc(N2CCN(C(=O)CCCCCCCCCCNC(=O)[C@H](CCCCN)n3cc(C[C@@H](C)CC)nn3)CC2)nc(N2CCN(C(=O)CCCCCCCCCCNC(=O)[C@H](CCCCN)n3cc(C[C@@H](C)CC)nn3)CC2)n1	-1.1	-1.9	0.1	39.8*
C#CCOCCOCCOCCNc1nc(N2CCN(C(=O)CCCCCCCCCCNC(=O)[C@H]([C@@H](C)CC)n3cc(CCCCN=C(N)N)nn3)CC2)nc(N2CCN(C(=O)CCCCCCCCCCNC(=O)[C@H](CCCCN)n3cc(C[C@@H](C)CC)nn3)CC2)n1	.	-6.3	.	.
CSc1nc(-c2ccc(C)cc2)[nH]c1S(=O)(=O)c1ccccc1	9.6	4.9	-9.6	5.3
CCOc1ccc(N=C(C)C2=C(O)c3ccccc3C2=O)cc1	-1.5	4.2	-10.9	-11.3
Cc1ccc(C)n1-c1sccc1C(=O)O	-30.8	.	64.8*	-0.3
O=C(O)c1ccc(-c2nc(-c3ccc(Cl)cc3Cl)cs2)cc1	0.4	2.0	0.0	1.2
Cc1cc(NC(=O)Cc2ccsc2)ccc1Br	-4.2	-4.9	-3.1	2.4
CCN(C(=O)CSc1nc2ccccc2c(=O)n1-c1ccccc1F)C1CCS(=O)(=O)C1 (configuration not stated)	-2.4	1.0	-7.4	-0.1
